Outcome data for eight molecules are collected here from PubChem BioAssay AID2279 (Southern Research Specialized Biocontainment Screening …, 2010).

Potency and affinity values are given separately. Activity calls are given as the source filed them. Where a call stands in place of a potency, no number is given. The rule behind the calls is not given here.

A short description of this experiment: CCR5-tropic HIV-1 fusion blockers – cell-based, CCR5-tropic Env, dose response (AID 2279). Particulars: CCR5-tropic HIV-1 Env, reporter read-out; series mostly up to 50 µM.
For `COc1ccc(N2C(=O)/C(=C/c3ccco3)C(=O)NC2=S)cc1`, the outcome was inactive.

Regarding `Cc1ccc(N2C(=O)/C(=C/c3ccc(CN(CCC#N)S(C)(=O)=O)o3)C(=O)NC2=S)cc1C`, the result was inactive. Then `COc1ccc(OC)c(N2C(=O)/C(=C/c3ccco3)C(=O)NC2=S)c1`, with “inactive”; and `O=c1oc2ccccc2c(O)c1C(c1ccc([N+](=O)[O-])cc1)c1c(O)c2ccccc2oc1=O`, with “inactive”. In the case of `O=C1NC(=S)N(c2ccc(F)cc2)C(=O)/C1=C\c1ccoc1`, the result was inactive.

Consider `O=C1NC(=S)N(c2ccc(F)cc2)C(=O)/C1=C/c1ccco1`, for which the result was inactive.

As to `O=C(O)c1cccc2c1NC(c1cccc([N+](=O)[O-])c1)C1CC(Sc3ccccc3[N+](=O)[O-])C(Cl)C21` (stereo not drawn), the result was inactive. Take `NC(=O)Cn1cc(C=C2C(=O)NC(=O)NC2=O)c2ccccc21`: the outcome was inactive.
